The values that follow come from the supplement of paper PMC8047044.

Counter-ions that a name gives are not always drawn.

This assay concerns Neuro-2a. Kind of assay: neurite formation score, plate-normalized to DMSO control mean 5.04 (score (0-8 scale)); higher = more or longer neurites. The note with it: 1 µM. The method, then:
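Neuro-2a mouse neuroblastoma cells in PLL-coated 96-well plates were pre-treated for 1 h in DMEM(+) with each kinase inhibitor at 1 µM, then switched to serum-free DMEM(-) with inhibitor to induce neurite outgrowth and fixed about 2-3 h later. Three blinded observers scored neurite formation from 0 (no neurites) to 8 (long neurites on almost all cells).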
`CCc1ccc(/C=C2/SC(=S)NC2=O)cc1` showed a neurite formation score of 5.57.

Turning to `c1cncc(CN2CCC(n3ncc4c(N5CCOCC5)nc(-c5ccc6[nH]ccc6c5)nc43)CC2)c1`, the neurite formation score is 1.54.

Regarding `CCCCCCCCc1ccc(CCC(N)(CO)CO)cc1` [Fingolimod (FTY720)], the neurite formation score is 3.63.

As to `CN1CCN(CCOc2cc(OC3CCOCC3)c3c(Nc4c(Cl)ccc5c4OCO5)ncnc3c2)CC1` [Saracatinib (AZD0530)], the neurite formation score was 4.91.

Turning to `O=C(NOCC(O)CO)c1cc(Br)c(F)c(F)c1Nc1ccc(I)cc1F` (stereo not drawn), the neurite formation score worked out at 4.57.

`CCc1cc(Nc2nccc(-c3c(-c4ccc(OC)c(C(=O)Nc5c(F)cccc5F)c4)nc4ccccn34)n2)c(OC)cc1N1CCC(N2CCN(S(C)(=O)=O)CC2)CC1` registered a neurite formation score of 4.91.

Compound `CC(C)[C@H](CO)Nc1nc(Nc2ccc(C(=O)O)c(Cl)c2)c2ncn(C(C)C)c2n1` [Purvalanol B] registered a neurite formation score of 4.63.

`Cc1cc(Nc2ncc(Cl)c(Nc3ccccc3S(=O)(=O)C(C)C)n2)c(OC(C)C)cc1C1CCNCC1` registered a neurite formation score of 4.24.

Consider `CCCCCCCCCCCCCC(=O)OC[C@H](CO)OC(=O)CCCCCCCCCCCCC` [1,2-Dimyristoyl-sn-glycerol], for which the neurite formation score turned out to be 4.88.

Regarding `Cc1ccc(NC(=O)c2ccc(CN3CCN(C)CC3)cc2)cc1Nc1nccc(-c2cccnc2)n1` [Imatinib Mesylate (STI571)], the neurite formation score worked out at 4.91.

As to `CCN1CCN(c2ccc(Nc3cc(N(C)C(=O)Nc4c(Cl)c(OC)cc(OC)c4Cl)ncn3)cc2)CC1`, the neurite formation score turned out to be 3.8.

The compound `O=c1cc(N2CCOCC2)oc2c(-c3cccc4c3sc3ccccc34)cccc12` yielded a neurite formation score of 2.9.

In turn, `Cc1nc(-c2cn3c(n2)-c2ccc(-c4cnn(C(C)(C)C(N)=O)c4)cc2OCC3)n(C(C)C)n1` displayed a neurite formation score of 5.29.
